This note sets out measurements from PubChem BioAssay (NCI).

Structures are written as SMILES. Compounds without any hit were thinned out: in the full panel of roughly 83,000, 20% have a hit.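 Interpretation: 100, growth as untreated; towards 0, rising growth inhibition; 0, no net growth; 0 to -100, cell death. Compounds scoring below 10 were considered active.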 Values without a mark were called inactive. Active and inactive are the calls of the source.

Holding throughout (test): NCI-60 one-dose screen, 48 h (100 = growth as untreated, 0 = no growth, -100 = all killed)
For one assay, the system named is NCI-H23 lung. The settings on record: 10 µM unless noted.
The test system of another assay is NCI-H226 lung. Conditions: 10 µM unless noted.
A further assay concerns NCI-H322M lung. The settings on record: 10 µM unless noted.
For another assay, the system named is HOP-62 NSCLC. Conditions: 10 µM unless noted.
A further assay has as its system NCI-H460 lung. Conditions: 10 µM unless noted.
For the next assay, the system named is HOP-92 NSCLC. Conditions: 10 µM unless noted.
The next assay relates to NCI-H522 lung. The settings on record: 10 µM unless noted.
The next assay relates to A549/ATCC NSCLC. Conditions: 10 µM unless noted.
The next assay has as its system 786-0 renal. The settings on record: 10 µM unless noted.
The next assay relates to COLO 205 colon. The settings on record: 10 µM unless noted.
For a further assay, the system named is DU-145 prostate. Conditions: 10 µM unless noted.
The test system of the next assay is K-562 leukemia. Conditions: 10 µM unless noted.
The test system of a further assay is MALME-3M melanoma. Conditions: 10 µM unless noted.
In the next assay the test system is MDA-MB-231 breast. Conditions: 10 µM unless noted.
The next assay relates to RXF 393 renal. Conditions: 10 µM unless noted.
The test system of the next assay is SF-268 CNS. The settings on record: 10 µM unless noted.
A further assay relates to SF-295 CNS. The settings on record: 10 µM unless noted.
Another assay deals with SF-539 CNS. The settings on record: 10 µM unless noted.
The test system of another assay is UACC-257 melanoma. Conditions: 10 µM.

In the case of `Oc1ccc(CSc2nnc(-c3ccc(Oc4ccccc4)cc3)o2)c2cccnc12`, the growth in the assay on NCI-H23 lung is 31.3%; in the assay on NCI-H226 lung it was 71.8%; in the assay with NCI-H322M lung, 36.7%; in the assay on HOP-62 NSCLC, 9.54% (active); in the assay with NCI-H460 lung it was 3.07% (active); in the assay with HOP-92 NSCLC, 33.7%. Further, the growth with NCI-H522 lung was 40.1%; in the assay on A549/ATCC NSCLC, 9.22% (active); with 786-0 renal, -11.5% (active); in the assay on COLO 205 colon, 78.2%; in the assay with DU-145 prostate, 45.6%; in the assay on K-562 leukemia, 9.13% (active). The growth with MALME-3M melanoma was 70.8%; in the assay with MDA-MB-231 breast it was 45.5%; in the assay on RXF 393 renal, 60.6%; in the assay on SF-268 CNS, 28.8%; in the assay on SF-295 CNS, 1.44% (active); in the assay on SF-539 CNS, 31.6%. The growth with UACC-257 melanoma was 45.1%.

Turning to `COCCC[C@H]1O[C@@](O)([C@H](C)[C@@H]2CC(OC)C(O)/C=C(C)/C=C(C)/C=C(\C)C(OC3O[C@@H](C)[C@H](O)C(O)[C@@H]3O)C(C)/C=C(C)/C=C(OC)/C=C(\C)C(=O)O2)C(OC)C(O)[C@]1(C)O[C@H]1C[C@@H](O)[C@H](O[C@H]2C[C@](C)(O)[C@H](O)C(C)O2)C(C)O1` (some centres not stated), the growth was 41.2% in the assay on NCI-H23 lung; 38.2% in the assay on NCI-H226 lung; 97.4% in the assay with NCI-H322M lung; 68.9% in the assay on HOP-62 NSCLC; 52.1% in the assay on NCI-H460 lung; 88.2% with HOP-92 NSCLC. Moreover, the growth with NCI-H522 lung was 34.2%; in the assay on A549/ATCC NSCLC, 40%; in the assay with 786-0 renal, 73.1%; with COLO 205 colon it was 40.4%; in the assay on DU-145 prostate, 48.5%; with K-562 leukemia it was 21.2%. The growth in the assay with MALME-3M melanoma is 51.1%; in the assay with MDA-MB-231 breast, 84.1%; in the assay on RXF 393 renal, 47.6%; with SF-268 CNS, 73%; with SF-295 CNS it was 24.8%; in the assay with SF-539 CNS, 79.2%. The growth with UACC-257 melanoma was 3.39% (active).

For `Cc1ccc(-n2cc(/C=C/C(=O)c3ccc(S(C)(=O)=O)cc3)c(-c3ccc(S(C)(=O)=O)cc3)n2)cc1`, the growth in the assay with NCI-H23 lung is 87.4%; in the assay with NCI-H226 lung it was 100%; in the assay on NCI-H322M lung, 94.6%; in the assay on HOP-62 NSCLC it was 89.2%; in the assay with NCI-H460 lung, 100%; with HOP-92 NSCLC, 115%. Besides, the growth with NCI-H522 lung is 74.2%; with A549/ATCC NSCLC it was 103%; with 786-0 renal, 103%; in the assay with COLO 205 colon it was 114%; with DU-145 prostate, 104%; with K-562 leukemia it was 27%. For the same compound, the growth in the assay on MALME-3M melanoma was 50.3%; in the assay on MDA-MB-231 breast, 86.5%; with RXF 393 renal it was 97.9%; with SF-268 CNS, 104%; with SF-295 CNS, 97.2%; in the assay on SF-539 CNS it was 88.8%. In addition, the growth in the assay on UACC-257 melanoma is 100%.

In the case of `C#Cc1ccc(NC(=O)c2ccc(/C=C/C(=O)c3nccn3C)cc2)c(F)c1`, the growth was 11.4% in the assay with NCI-H23 lung; 42.8% in the assay with NCI-H226 lung; 19.8% in the assay on NCI-H322M lung; 2.11% (active) in the assay with HOP-62 NSCLC; 6.28% (active) in the assay with NCI-H460 lung; 67.5% in the assay on HOP-92 NSCLC. The growth in the assay on NCI-H522 lung was 20.4%; in the assay with A549/ATCC NSCLC, 19.9%; in the assay on 786-0 renal it was 37.7%; in the assay with COLO 205 colon it was 73%; in the assay with DU-145 prostate, 27.5%; with K-562 leukemia, 12%. The growth in the assay with MALME-3M melanoma was 89.8%; in the assay on MDA-MB-231 breast, 23.6%; with RXF 393 renal, 10.5%; in the assay with SF-268 CNS it was 28%; in the assay on SF-295 CNS it was 26.1%; with SF-539 CNS it was -22.5% (active). Moreover, the growth in the assay on UACC-257 melanoma is 64.7%.

On to `COc1ccc([C@H]2c3[nH]c4ccccc4c3C[C@@H]3C(=O)N(C4CCN(Cc5ccccc5)CC4)CC(=O)N23)c(OC)c1`, for which the growth is 93.7% with NCI-H23 lung; 82.3% in the assay with NCI-H226 lung; 90.1% with NCI-H322M lung; 80.8% in the assay with HOP-62 NSCLC; 54.4% in the assay on NCI-H460 lung; 68% in the assay on HOP-92 NSCLC. For the same compound, the growth is 87% in the assay on NCI-H522 lung; 69.8% with A549/ATCC NSCLC; 74.3% in the assay with 786-0 renal; 67.1% with COLO 205 colon; 86.3% in the assay on DU-145 prostate; 28.8% with K-562 leukemia. Moreover, the growth in the assay on MALME-3M melanoma was 97.1%; with MDA-MB-231 breast, 77.7%; in the assay with RXF 393 renal it was 41.9%; in the assay on SF-268 CNS, 63%; in the assay with SF-295 CNS, 94.6%; in the assay on SF-539 CNS it was 81.7%. Besides, in the assay on UACC-257 melanoma, the growth is 94.5%.

As to `COc1cc(/C=C/C(=O)c2ccc(NC(=O)CSc3nnc(-c4ccc5nc(-c6ccccc6)[nH]c5c4)o3)cc2)cc(OC)c1OC`, the growth in the assay with NCI-H23 lung is 92.7%; in the assay on NCI-H226 lung it was 99.3%; with NCI-H322M lung, 96.9%; in the assay on HOP-62 NSCLC, 114%; in the assay with NCI-H460 lung it was 92.5%; with HOP-92 NSCLC it was 142%. Moreover, the growth in the assay on NCI-H522 lung is 95.3%; in the assay with A549/ATCC NSCLC, 105%; in the assay on 786-0 renal it was 75.4%; with COLO 205 colon it was 115%; in the assay on DU-145 prostate, 91%; in the assay on K-562 leukemia, 58.3%. Besides, the growth was 109% in the assay on MALME-3M melanoma; 93.6% with MDA-MB-231 breast; -6.89% (active) in the assay with RXF 393 renal; 97.7% in the assay on SF-268 CNS; 105% with SF-295 CNS; 82.5% with SF-539 CNS. Besides, the growth with UACC-257 melanoma is 87.6%.

On to `Cc1nn(-c2ccccc2)cc1/C=N/Nc1nc(Nc2ccccc2)nc(Nc2ccc(S(N)(=O)=O)cc2)n1`, for which the growth with NCI-H23 lung was -14.9% (active); in the assay on NCI-H226 lung it was -59.2% (active); in the assay with NCI-H322M lung it was 9.11% (active); in the assay with HOP-62 NSCLC, 9.43% (active); in the assay with NCI-H460 lung, -35.9% (active); in the assay with HOP-92 NSCLC, -13% (active). For the same compound, the growth in the assay with NCI-H522 lung was 0.777% (active); in the assay with A549/ATCC NSCLC, -28.7% (active); in the assay on 786-0 renal it was -47.6% (active); in the assay with COLO 205 colon, -22% (active); in the assay on DU-145 prostate, 9.14% (active); in the assay on K-562 leukemia, 9.56% (active). Further, the growth in the assay on MALME-3M melanoma was -25.6% (active); in the assay with MDA-MB-231 breast, -20.8% (active); in the assay on RXF 393 renal, -20.4% (active); with SF-268 CNS, -7.97% (active); in the assay with SF-295 CNS, 10.7%; in the assay with SF-539 CNS it was -71.1% (active). In addition, in the assay on UACC-257 melanoma, the growth was 55.3%.

For `COc1ccc(N)cc1C(=O)Nc1cccc(-c2cc(=O)c3c(OC)c(OC)c(OC)cc3o2)c1`, the growth with NCI-H23 lung is 63.7%; in the assay with NCI-H226 lung, 61.7%; with NCI-H322M lung it was 72.5%; in the assay with HOP-62 NSCLC, 69.6%; in the assay on NCI-H460 lung, 61.5%; with HOP-92 NSCLC, 8.78% (active). For the same compound, the growth was 60.5% with NCI-H522 lung; 69.3% in the assay with A549/ATCC NSCLC; 53.8% with 786-0 renal; 84.7% in the assay on COLO 205 colon; 59.1% in the assay on DU-145 prostate; 46.6% in the assay on K-562 leukemia. Moreover, the growth in the assay on MALME-3M melanoma is 89.4%; in the assay on MDA-MB-231 breast, 60.2%; in the assay on RXF 393 renal, 50.4%; with SF-268 CNS, 68.3%; in the assay with SF-295 CNS it was 63.8%; in the assay on SF-539 CNS, 64.4%. Besides, the growth in the assay on UACC-257 melanoma is 98.9%.
